Data reported in PubChem BioAssay (NCATS).
Calls of active or inactive are those of the source. The call rests on the fitted dose curve.

Experiment: qHTS drug screen for cell cycle checkpoint inhibitors in PARPi-resistant BRCA-mutant ovarian cancer cell lines. (AID 1963452)
Details: PEO1/OlaR viability, CellTiter-Glo luminescence, 96 h; for Z-AUC: stronger effect = lower value
Excerpt: Women's Malignancies Branch, Center for Cancer Research (CCR),
National Cancer Institute (NCI), National Institutes of Health (NIH), Bethesda, MD
Poly (ADP-ribose) polymerase inhibitors (PARPis) have changed the treatment paradigm in breast cancer gene (BRCA) - mutant high-grade serous ovarian carcinoma (HGSC). However, most patients eventually develop resistance to PARPis, highlighting an unmet need for improved therapeutic strategies. Using high-throughput drug screens, we identified ataxia telangiectasia and rad3-related protein/checkpoint kinase 1 (CHK1) pathway inhibitors as cytotoxic and further validated the activity of the CHK1 inhibitor (CHK1i) prexasertib in PARPi-sensitive and -resistant BRCA-mutant HGSC cells and xenograft mouse models. CHK1i monotherapy induced DNA damage, apoptosis, and tumor size reduction. We then conducted a phase 2 study (NCT02203513) of prexasertib in patients with BRCA-mutant HGSC. The treatment was well tolerated but yielded an objective response rate of 6% (1 of 17; one partial response) in patients with previous PARPi treatment. […] BRCA reversion mutation in previously PARPi-treated BRCA-mutant patients was not associated with resistance to CHK1i.
Among others, 1082 oncology drugs, both approved and investigational, were prioritized based on their status in clinical trial development. […] Drugs with average Z-AUC values less than -1.0 in all three cell lines were classified as "hits" resulting in 151 oncology drug hits. The screen also confirmed cross-resistance between olaparib and other PARPis (rucaparib, niraparib, and talazoparib) in PARPi-resistant PEO1/OlaR and PEO4.
[1] G. L. Lin, K. M. Wilson, M. Ceribelli, B. Z. Stanton, P. J. Woo, S. Kreimer, E. Y. Qin, X. Zhang, J. Lennon, S. Nagaraja, P. J. Morris, M. Quezada, S. M. Gillespie, D. Y. Duveau, A. M. Michalowski, P. Shinn, R. Guha, M. Ferrer, C. Klumpp-Thomas, S. Michael, C. McKnight, P. Minhas, Z. Itkin, E. H. Raabe, L. Chen, R. Ghanem, A. C. Geraghty, L. Ni, K. I. Andreasson, N. A. Vitanza, K. E.Warren, C. J. Thomas, M. Monje, Therapeutic strategies for diffuse midline glioma from high-throughput combination drug screening. Sci. Transl. Med. 11, (2019).
[2] T. M. Yamamoto, A. McMellen, Z. L. Watson, J. Aguilera, R. Ferguson, E. Nurmemmedov, T. Thakar, G. L. Moldovan, H. Kim, D. M. Cittelly, A. M. Joglar, E. P. Brennecke, H. Wilson, K. Behbakht, M. J. Sikora, B. G. Bitler, Activation of Wnt signaling promotes olaparib resistant ovarian cancer. Mol. Carcinog. 58, 1770 - 1782 (2019).
PROTOCOL TABLE (as described by Inglese J, Shamu CE and Guy RK. 2007)
SEQUENCE No. (e.g., 1, 2, 3, etc.); […] (e.g., Cells, Incubation, Reagent, etc.); VALUE; DESCRIPTION.
1; Compounds; 20nL; 1536-well white tissue culture-treated plates.
2; Cells; 5 uL; PEO1, PEO4, and PEO1/OlaR cells at 600 cells per well.
3; Incubation; 96 hr; 37C, 95% humidity, 5% CO2.
4; Reagent; 3 uL; CellTiter-Glo (Promega).
5; Incubation; 15 min; room temperature.
6; Detection; Luminescence, PHERAstar (BMG Labtech) plate reader.
NOTES (numbers refer to Sequence numbers above)
1. MIPE 5.0 compounds were acoustically dispensed by Echo Acoustic Liquid Handler (Beckman Coulter Life Sciences). Each compound was plated at an 11-point concentration range with 1:3 dilution. Bortezomib, a proteasome inhibitor (final concentration, 20 uM), was used as a positive.
2. PEO1, PEO4, and PEO1/OlaR were trypsinized and dispensed in 5 uLof growth medium using a Multidrop Combi dispenser at a density of 600 cells per well to allow compounds to be present during the exponential growth phase.
3. Plates were incubated for 96 hours at standard incubator conditions and covered by a stainless steel gasketed lid to prevent evaporation.
4. Three microliters of CellTiter-Glo (Promega) were added to each well.
5. Plates were incubated at room temperature for 15 min with a stainless-steel lid in place.
6. Luminescence readings were taken using PHERAstar (BMG Labtech). […]

[1] = measured here: PEO1 parental Z-AUC
Potency means the concentration at half of the fitted maximal effect.

| Structure (SMILES) | Potency | Z-AUC [1] | Z-AUC (measured here: PEO4 Z-AUC) | Z-AUC |
| --- | --- | --- | --- | --- |
| COc1ccc(S(=O)(=O)N(C(C)=O)c2ccccc2/C=C/c2cc[n+]([O-])cc2)cc1 | 1100 nM (active) | -1.34 | -1.39 | – |
| O=C(c1ccc(Nc2nc(C3CC3)cn3c(-c4cn[nH]c4)cnc23)c(F)c1)N1CCOCC1 | – | 0.912 | 1.07 | 0.98 (inactive) |
| C[C@H]1C[C@@H](n2c(Nc3ccc(OC(F)(F)F)cc3)nc3cc(CCC(=O)O)ccc32)CC(C)(C)C1 | – | 0.953 | 0.855 | 0.184 (inactive) |
| O=C(O)CNC(=O)c1ncc(-c2cccc(Cl)c2)cc1O | – | 0.803 | 0.828 | -0.0287 (inactive) |
| Cc1c(CN2CCC(Nc3ncnc4sc(CC(F)(F)F)cc34)CC2)ccc2c1cc(C#N)n2Cc1cn[nH]c1 | – | -0.643 | -0.075 | -0.417 (inactive) |
| COc1cc2c(NC3CCN(C)CC3)nc(N3CCCN(C)CC3)nc2cc1OCCCN(C)C | – | -0.915 | -1.6 | -0.893 (inactive) |
| Cc1noc(C)c1-c1ccc(-c2cc(C(N)=O)c(NC(N)=O)s2)c(O[C@H]2CCNC2)c1 | – | -0.81 | -0.908 | -0.139 (inactive) |
| Cc1cc(OCCCc2c3n(c4c(-c5c(C)nn(C)c5C)c(Cl)ccc24)[C@H](C)CN(c2cn(C)c4ccc(C(=O)O)cc24)C3=O)cc(C)c1Cl | – | 0.906 | 1.25 | 1.46 (inactive) |
| COc1ccccc1C(=O)Nc1cc2c(cc1N1CCNC[C@H]1C)n(C)c(=O)n2C | – | -0.159 | 0.121 | -0.6 (inactive) |
| CCNC(=O)Nc1ccc(-c2nc3c(c(N4CCOC[C@@H]4C)n2)CCN(C2COC2)C3)cc1 | – | 1.46 | 1.27 | 0.987 (inactive) |
| C[C@@H]1CC2C3C[C@H](F)C4=CC(=O)C=C[C@]4(C)[C@@]3(F)[C@@H](O)C[C@]2(C)[C@@]1(OC(=O)c1ccco1)C(=O)SCF (some centres not stated) | – | 0.658 | -0.282 | 0.16 (inactive) |
| C[C@@H]1COCCN1c1cc(-c2ccnn2C)c2ccnc(-c3ccn[nH]3)c2n1 | – | -1.38 | -1.35 | -0.499 (inactive) |
| CC(/C=C/[C@@H]1C[C@]1(C)c1ccc2c(c1)C(C)(C)CCC2(C)C)=C\C(=O)O | – | 0.571 | 0.122 | -0.0414 (inactive) |
| CC(C)(C)C[C@H]1N[C@@H](C(=O)NC2CCC(O)CC2)[C@H](c2cccc(Cl)c2F)[C@@]12C(=O)Nc1cc(Cl)ccc12 (some centres not stated) | – | 0.559 | 0.282 | -0.139 (inactive) |
